GPR151 activ – activators of human GPR151. Q8TDV0. PathHunter beta-arrestin GPR151 cells, luminescence. activation, % at 11.2 µM. hit rate 1% among 650,000. AID 1508602; in the data active = activation above about 4.9%
FBW7 activator – human FBW7 E3 ligase activation, primary screen | Q969H0 | AlphaScreen FBW7–phospho-cyclin E peptide binding, activator screen | normalized activity (activation), % at 26.1 µM | hit rate 0.13% among 650,000 | AID 1259310; in the data active = normalized activity above about 1.9%;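 also: purified mutant Fbw7 with reduced substrate affinity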
MITF primary – inhibitors of human MITF; AlphaScreen MITF homodimerization, bead proximity signal; inhibition, % at 2.6 µM; hit rate 0.91% among 650,000; AID 1259374; in the data active = inhibition above about 50%
Target sequence (O75030 whole entry, looked up): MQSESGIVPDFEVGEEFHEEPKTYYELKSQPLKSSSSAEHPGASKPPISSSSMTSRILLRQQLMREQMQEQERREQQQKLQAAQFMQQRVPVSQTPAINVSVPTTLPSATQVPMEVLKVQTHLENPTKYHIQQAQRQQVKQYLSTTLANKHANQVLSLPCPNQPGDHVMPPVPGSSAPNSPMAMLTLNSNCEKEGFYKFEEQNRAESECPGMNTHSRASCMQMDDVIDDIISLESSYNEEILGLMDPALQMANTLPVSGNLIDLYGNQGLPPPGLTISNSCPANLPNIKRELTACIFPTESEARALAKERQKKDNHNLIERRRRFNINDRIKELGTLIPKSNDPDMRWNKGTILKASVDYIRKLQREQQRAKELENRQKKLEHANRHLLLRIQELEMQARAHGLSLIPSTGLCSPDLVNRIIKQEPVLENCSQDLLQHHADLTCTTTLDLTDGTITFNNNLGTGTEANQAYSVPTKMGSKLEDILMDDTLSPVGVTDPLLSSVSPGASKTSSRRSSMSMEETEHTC
TEAD-YAP block – TEAD-YAP interaction inhibition; HEK-TIYL cells, TEAD-Gal4/YAP UAS-luciferase luminescence; inhibition, % at 9.12 µM; hit rate 1.4% among 640,000; AID 1259422; in the data active = inhibition above about 32%
MITF confirm – confirmation of human MITF inhibitors | shares compounds with MITF primary | AlphaScreen MITF homodimerization, biotin/His-MITF beads | inhibition, % at 2.6 µM | hit rate 16% among 4,700;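 active = inhibition above a cutoff derived from the DMSO control wells, cut at about 28% in these data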;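 also: inhibitors lower the bead chemiluminescence by keeping MITF from dimerizing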
AlphaScreen DR – counter-screen: compounds optically interfering with AlphaScreen; shares compounds with MITF primary; AlphaScreen optical interference counterscreen, cell-free; IC50, µM; hit rate 6% among 480; AID 1259373; call rule not given here
AS interf ctr – optically interferes with AlphaScreen signal. shares compounds with MITF primary. LysRS AlphaScreen counterscreen, signal interference, triplicate. inhibition, % at 2.6 µM. hit rate 7.6% among 4,700. AID 1259376;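 active = inhibition above a cutoff derived from the DMSO control wells, cut at about 30% in these data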
Of the large screens only hits and unclear results are named; the others gave an inactive call (follow-up assays come after a bar, where shown); ! = a repeat was not active. Compounds with a hit are over-represented: about 3.5% of the library has one in this group of screens.

COC(C(=O)Nc1ccccc1C(=O)O)c1ccccc1 (stereo not given)	none
COc1ccc(N=c2scc(C)n2CCO)cc1	none
CC(=O)Nc1ccc(NC(=O)c2csc(-c3ccc(C(=O)NC4CC4)cc3)n2)cc1	none
COC(=O)c1c(NC(=O)CCN2CCN(C)CC2)sc2c1CCC2	MITF primary 90.3 | MITF confirm inactive | AS interf ctr inactive
CCCCNCCOc1ccccc1F	MITF primary 64.5 | MITF confirm inactive | AS interf ctr inactive
O=C(/C=C/c1cccc([N+](=O)[O-])c1)NC(=S)Nc1ccccc1C(=O)O	MITF primary 86 | MITF confirm inactive | AS interf ctr inactive
O=C(O)C1Nc2ccc(Oc3ccccc3)cc2C2C=CCC12 (stereo not given)	none
CN1CCN(CCCOc2ccccc2C=O)CC1	MITF primary 65 | MITF confirm inactive | AS interf ctr inactive
Cc1nn(C)c(C)c1-c1nc(Nc2ccc(N3CCOCC3)cc2)c2[nH]cnc2n1	none
Cc1cccc(C(=O)Nc2ccc(N3CCN(C(=O)C(C)C)CC3)cc2)c1	none
OCCNCCOc1cccc2ccccc12	MITF primary 50.8 | MITF confirm inactive | AS interf ctr inactive
CCOC(=O)c1c(-c2ccc(C)cc2)csc1NC(=O)CN1CCOCC1	none
Fc1ccc(-c2cc(NCCCn3ccnc3)nc(-c3cccnc3)n2)cc1	MITF primary 54.2 | MITF confirm 31.4 | AS interf ctr 38.6
CSc1ccc(CN(C)CCc2ccccn2)cc1	MITF primary 68.2 | MITF confirm inactive | AS interf ctr inactive
COC(=O)c1ccccc1NS(=O)(=O)c1ccc2[nH]c(=O)c(=O)[nH]c2c1	MITF primary 68 | MITF confirm inactive | AS interf ctr inactive
O=Cc1cc(Cl)ccc1OCCCN1CCN(Cc2ccccc2)CC1	MITF primary 57 | MITF confirm inactive | AS interf ctr inactive
O=C1CCCN1CCn1cnc2c(Nc3ccc4c(c3)OCO4)nc(Cl)nc21	none
OCCNCCCCOc1ccc(Cl)c(Cl)c1	MITF primary 58 | MITF confirm inactive | AS interf ctr inactive
O=C1CCCN1CCn1cnc2c(Nc3ccc4c(c3)OCO4)nc(N3CCN(c4ccccn4)CC3)nc21	MITF primary 76 | MITF confirm inactive | AS interf ctr inactive
O=C(c1ccncc1)N1CCN(Cc2ccccc2C(F)(F)F)CC1	MITF primary 69.5 | MITF confirm inactive | AS interf ctr inactive
O=P(O)(O)O[C@@H]1[C@H](O)[C@H](O)[C@@H](OP(=O)(O)O)[C@H](OP(=O)(O)O)[C@H]1O	MITF primary 54! (no result: FBW7 activator, TEAD-YAP block) | MITF confirm inactive | AS interf ctr inactive
O=C(c1ccco1)N1CCN(Cc2ccccc2C(F)(F)F)CC1	MITF primary 66.0 | MITF confirm inactive | AS interf ctr inactive
CN(CCc1ccccn1)Cc1ccc(F)cc1	MITF primary 77.9 | MITF confirm 32.9 | AlphaScreen DR inactive | AS interf ctr inactive
COc1ccccc1/C=c1\sc2nc(-c3ccc(OC(C)C)cc3)nn2c1=O	none
CCN1C(C(=O)c2ccccc2)=C(NC(=O)c2ccc(C)cc2)c2ccccc2S1(=O)=O	MITF primary 54 | MITF confirm inactive | AS interf ctr inactive
Cc1nn(-c2ccccc2)c2sc(C(=O)Nc3ccc(Cl)cc3)cc12	none
Cc1ccc2onc(CNC(=O)N3CCCC3)c2c1	none
COc1cc(CN2CCN(Cc3ccc(SC)cc3)CC2)cc2c1OCO2	MITF primary 65 | MITF confirm inactive | AS interf ctr inactive
COC(=O)c1c(NC(=O)Cc2cccs2)sc(C(=O)Nc2ccccc2OC)c1C	none
CNCCOc1ccc(C(C)(C)c2ccccc2)cc1	MITF primary 52 | MITF confirm inactive | AS interf ctr inactive
Cc1ccc(N=C(NN)c2ccc3ccccc3n2)c(C)c1	none
Cc1ccccc1S(=O)(=O)NNC(=O)C(=O)NNc1ccccn1	MITF primary 53.7 | MITF confirm 47.0 | AS interf ctr 75.1
CN1CCN(CCOc2ccccc2-c2ccccc2)CC1	MITF primary 55 | MITF confirm inactive | AS interf ctr inactive
COc1cc(Br)cc(/C=N\NC(=O)c2ccc(Br)cc2)c1O	none
O=C(CNCc1ccc2c(c1)OCO2)Nc1ccc(N2CCCC2)cc1	MITF primary 61.6 | MITF confirm inactive | AS interf ctr inactive
Cc1ccc(N2C(=O)c3cccc4c(N5CCCC5)ccc(c34)C2=O)c2cccnc12	none
O=C(COc1ccccc1)N1CCC(Cn2cnc3ccccc32)CC1	MITF primary 56 | MITF confirm inactive | AS interf ctr inactive
c1ccc2c(c1)n(CCN1CCCCC1)c1ncnn21	none
O=C(c1cccc(F)c1)N1CCN(Cc2ccccc2Br)CC1	MITF primary 57.0 | MITF confirm inactive | AS interf ctr inactive
O=C(O)c1n[nH]c2c1CCCCCC2	none
COCCn1c(=NC(=O)c2ccc(C#N)cc2)sc2ccccc21	none
Cc1cc(C(C)(C)C)ccc1OCCOCCN(C)C	MITF primary 72.3 | MITF confirm inactive | AS interf ctr inactive
Cn1c(CN2CCOCC2)nc(=O)c2ccccc21	MITF primary 53 | MITF confirm inactive | AS interf ctr inactive
CC(C)(c1ccccc1)c1ccc(OCCCN2CCNCC2)cc1	MITF primary 58 | MITF confirm inactive | AS interf ctr inactive
O=C(Nc1nc(-c2ccccn2)cs1)C12CC3CC(CC(O)(C3)C1)C2	MITF primary 55 | MITF confirm 61 | AS interf ctr 100
Cc1nc2cnc(-c3ccc(O)cc3)cn2c1NC(=O)c1cccs1	none
Cc1ncn(-c2ccc(Nc3cc(-c4cccc(N5CCOCC5)c4)ccn3)cc2)n1	none
COc1cc(/C=C/C(=O)OCC(=O)NC23CC4CC(CC(C4)C2)C3)ccc1O	none
CCOC(=O)c1c(-c2ccc(OC)cc2)csc1NC(=O)CN1CCOCC1	MITF primary 71 | MITF confirm inactive | AS interf ctr inactive
Cc1ccc(SCC(=O)Nc2sc3c(c2C(N)=O)CCN(C)C3)cc1	none
COc1ccc(CN2CCN(Cc3ccc(F)cc3)CC2)c(OC)c1OC	MITF primary 60 | MITF confirm inactive | AS interf ctr inactive
c1ccc(CN2CCC(Nc3nc(Nc4cnccn4)nc4c3ncn4-c3ccccc3)CC2)cc1	none
CC(C)N(CCNS(=O)(=O)c1ccc(Cl)c([N+](=O)[O-])c1)C(C)C	none
O=C(Nc1ccc2c(c1)OCO2)C1CC12CCN(C(=O)Cn1cnc3ccccc31)CC2 (stereo not given)	none
COc1cc2ccccc2cc1C(=O)Nc1ccc(C)cc1C(=O)c1ccccc1	none
c1ccc(OCCN2CCOCC2)cc1	MITF primary 54.1 | MITF confirm inactive | AS interf ctr inactive
O=C(COC(=O)c1ccccc1N1C(=O)C2C3C=CC(C3)C2C1=O)c1ccc(Cl)cc1 (stereo not given)	none
Cc1ccc2nc(CN(C)Cc3nccs3)nc(N)c2c1	MITF primary 65.3 | MITF confirm 39.6 | AS interf ctr 100.2
CCC[C@@H]1NC(=O)[C@H]2CN(C(=O)NCc3ccccc3)CCN2C1=O	MITF primary 75 | MITF confirm 71 | AlphaScreen DR inactive | AS interf ctr inactive
CCc1ccccc1OC[C@@H](O)CNC1CCCc2ccccc21 (stereo not given in full)	none (no result: TEAD-YAP block)
COc1ccc(CN2CCN(Cc3cc(OC)c(OC)cc3[N+](=O)[O-])CC2)cc1OC	MITF primary 68 | MITF confirm inactive | AS interf ctr inactive

High-throughput results: PubChem, The Scripps Research Institute Molecular Screening Center
